Here are results for 22 compounds from PubChem BioAssay (NCI).

Common to all, as to assay: NCI-60 one-dose screen, 48 h (100 = growth as untreated, 0 = no growth, -100 = all killed)
The test system of assay [1] is HCT-15 colon. As to conditions: 10 µM.
Assay [2] deals with SNB-19 CNS. The conditions noted are these: 10 µM.
Assay [3] deals with U251 CNS. The conditions noted are these: 10 µM.
In assay [4] the test system is PC-3 prostate. The conditions noted are these: 10 µM.
For assay [5], the system named is SK-MEL-5 melanoma. As to conditions: 10 µM.
The subject of assay [6] is UACC-62 melanoma. As to conditions: 10 µM unless noted.
In assay [7] the test system is LOX IMVI melanoma. As to conditions: 10 µM.
In assay [8] the test system is SK-MEL-28 melanoma. As to conditions: 10 µM.
The test system of assay [9] is SNB-75 CNS. The conditions noted are these: 10 µM.
The subject of assay [10] is HT29 colon. The conditions noted are these: 10 µM.

Molecules are shown by their SMILES. Compounds without any hit were thinned out: in the full panel of roughly 83,000, 20% have a hit.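 Method: cells in 96-well plates; compound added at one concentration; 48 h incubation; percent growth measured; values under 10 scored active.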 Values without a mark were called inactive. Activity calls are given as the source filed them.

Consider `CC(=O)OCC1OC(OC2=C(CC=C(C)C)C(=O)c3ccccc3C2=O)C(OC(C)=O)C(OC(C)=O)C1OC(C)=O` (centres undefined), for which the growth in [1] is 12.2%; in assay [2], 61.2%; in assay [3], 8.23% (active); in [4], -6.07% (active); in [5], 4.66% (active); in assay [6], -23.8% (active). In addition, the growth is 6.88% (active) in assay [7] and 30.3% in assay [8].

On to `O=c1cc2oc3cc(O)c(O)cc3c(-c3ccccc3O)c-2cc1O`, for which the growth is 91.7% in assay [1]; 62.9% in assay [9]; 72.5% in [2]; 58.4% in assay [3]; 73.9% in assay [4]; 74.2% in assay [5]. The growth was 80.5% in assay [6], 64.8% in assay [7] and 81.6% in [8].

Consider `NC(=S)NN=C1CCCC1`, for which the growth in [1] is 77.9%; in assay [9], 99.3%; in assay [2], 105%; in assay [3], 73.2%; in assay [4], 89.9%; in assay [5] it was 97.8%. Besides, the growth in assay [6] was 103%; in [7], 88.6%; in [8] it was 101%.

On to `COc1cccc(Sc2ccc([N+](=O)[O-])c3no[n+]([O-])c23)c1`, for which the growth was 30.2% in [10]; 31.8% in [9]; 83.3% in assay [2]; 59.4% in assay [4]; 88.9% in [5]; 53.2% in assay [6]. The growth in assay [7] is 28.9%; in assay [8], 55%.

`CC(=O)c1ccc(C)c(N)c1`: the growth is 100% in assay [1]; 97.6% in assay [9]; 99% in [2]; 98.4% in assay [3]; 92.8% in assay [4]; 110% in assay [5]. In addition, the growth in assay [6] is 99.9%; in assay [7], 76.8%; in assay [8] it was 105%.

As for `O=C(CN1CCNCC1)N1CCOCC1`, the growth in [1] was 104%; in assay [9] it was 86.9%; in assay [3], 106%; in [4] it was 100%; in assay [5], 110%; in assay [6] it was 106%. For the same compound, the growth in assay [7] is 98.4%; in assay [8] it was 115%.

In the case of `O=[N+]([O-])c1ccc(Sc2ccncn2)c([N+](=O)[O-])c1`, the growth was 85.3% in assay [1]; 81.8% in assay [9]; 106% in assay [2]; 106% in assay [3]; 71.9% in assay [4]; 93.1% in [5]. Moreover, the growth in assay [6] is 74.1%; in assay [7], 4.84% (active); in assay [8], 96.1%.

For the compound `CCCCOC(OCCCC)c1ccccc1`, the growth was 102% in assay [10]; 88.9% in assay [9]; 109% in assay [3]; 98.7% in assay [4]; 103% in assay [5]; 97.2% in [6]. Also, the growth was 92.7% in assay [7] and 107% in assay [8].

Regarding `CCOC(=O)C1=C(C)NC(=O)NC1c1cccs1` (centres undefined), the growth in assay [1] is 103%; in assay [9], 103%; in assay [2], 113%; in assay [3] it was 109%; in assay [4] it was 102%; in assay [5] it was 104%. For the same compound, the growth in assay [6] was 115%; in assay [7] it was 101%; in assay [8] it was 106%.

For `CCN(CC)c1ccc2nc3ccc(=[N+](CC)CC)cc-3oc2c1`, the growth is 35.5% in [1]; 1.61% (active) in assay [9]; -1.56% (active) in assay [2]; -13.9% (active) in assay [3]; 4.1% (active) in [4]; -53.4% (active) in assay [5]. Besides, the growth in [6] was -39.1% (active); in assay [7] it was -22.7% (active); in assay [8], 2.45% (active).

As to `CCN(CC)C(=O)/C=C(/C)c1ccccc1`, the growth is 104% in [1]; 93.2% in [9]; 105% in assay [2]; 105% in assay [3]; 93.4% in [4]; 90.1% in [5]. Moreover, the results for the growth in assay [6], in [7] and in assay [8] were 103%, 98.7% and 106%, respectively.

For `O=C(O)CNC(=O)c1ccccc1`, the growth in assay [3] is 96.6%.

Regarding `C/C=C/CC(C)C(O)C1C(=O)NC(CC)C(=O)N(C)CC(=O)N(C)C(CC(C)C)C(=O)NC(C(C)C)C(=O)N(C)C(CC(C)C)C(=O)NC(C)C(=O)NC(C)C(=O)N(C)C(CC(C)C)C(=O)N(C)C(CC(C)C)C(=O)N(C)C(C(C)C)C(=O)N1C` (centres undefined), the growth in [10] is -37.2% (active); in [3], 29.7%; in assay [4], 11.7%; in assay [5], 2.67% (active); in [6], 2.53% (active); in assay [7], 0.362% (active). Besides, the growth in assay [8] was -36.4% (active).

With `CCCCCC(C)(CC(=O)O)CC(=O)O`, the growth in assay [10] is 105%; in [9], 97.4%; in assay [2] it was 116%; in assay [3], 102%; in [4], 99.6%; in [5], 101%. The growth in [6] is 119%; in assay [7] it was 112%; in assay [8] it was 108%.

As for `CC(C)CCCC(=O)O`, the growth in assay [10] is 104%; in [9], 95.4%; in assay [2] it was 101%; in assay [3], 103%; in assay [4], 94.8%; in assay [5], 97.2%. Besides, the growth in assay [6] was 107%; in assay [7], 105%; in [8], 99%.

Turning to `O=[N+]([O-])c1ccc(/C=C/C=C/c2ccccc2)c(Cl)c1`, the growth in assay [10] was 90.3%; in assay [9], 94.2%; in assay [2], 99.7%; in assay [3], 92%; in assay [4], 94.1%; in assay [5] it was 101%. For the same compound, the growth in assay [6] was 96.6%; in assay [7] it was 98%; in [8], 106%.

As to `CCN(CC)CCCC(C)Nc1ccnc(/C=C/c2ccc(Cl)cc2)c1` (centres undefined), the growth in assay [1] was -33.4% (active); in [9], -49.3% (active); in assay [2] it was 53.6%; in assay [3], -58.1% (active); in assay [4], 45.5%; in assay [5] it was -96.7% (active). Also, the growth in [6] is -55.8% (active); in [7], -71.2% (active); in [8], -87.5% (active).

As to `O=S(=O)(O)CC(O)CN1CCN(CCO)CC1` (centres undefined), the growth is 102% in assay [1]; 102% in assay [9]; 115% in assay [2]; 106% in [3]; 81.1% in assay [4]; 107% in [5]. The results for the growth in [6], in assay [7] and in [8] were 117%, 96.8% and 117%, respectively.

Turning to `CC1Cc2ccccc2O1` (centres undefined), the growth was 99.1% in [1]; 105% in assay [9]; 117% in [2]; 111% in [3]; 106% in assay [4]; 108% in [5]. Besides, the growth was 122% in assay [6], 97.4% in assay [7] and 114% in assay [8].

Consider `N#Cc1c(N)sc(=S)c2c1CCCC2`, for which the growth in assay [1] is 104%; in [9] it was 104%; in [2] it was 105%; in assay [3], 107%; in assay [4] it was 100%; in assay [5], 114%. Besides, the values for the growth in assay [6], in assay [7] and in assay [8] were 114%, 99.4% and 112%, respectively.

On to `C/C(=C\c1cc(Cl)ccc1OCC(=O)O)[N+](=O)[O-]`, for which the growth in assay [1] was 101%; in [9], 112%; in [2], 117%; in [3], 102%; in [4], 96.2%; in assay [5] it was 111%. For the same compound, the growth in assay [6] is 109%; in assay [7], 88.6%; in assay [8], 118%.

Take `N=c1c(C(=O)OCc2ccccc2)ncc(CCl)n1O`: the growth in assay [1] was 99.7%; in assay [9] it was 83.6%; in assay [2], 95.6%; in [3], 71.4%; in assay [4], 95.9%; in assay [5], 96.9%. Also, the growth is 91.1% in assay [6], 42.2% in [7] and 98.1% in assay [8].
